Results published in PubChem BioAssay (NCI).
About 83,000 compounds went through this panel and 20% of them were active in at least one assay; those are over-represented in the sample as a whole.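 Activity criterion: percent growth below 10, measured after cells in 96-well plates were exposed to a single compound concentration for 48 hours.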 Unmarked numbers belong to inactive results. Active and inactive are the calls of the source.

The compounds below were run on TK-10 renal (assay: NCI-60 one-dose screen, 48 h (100 = growth as untreated, 0 = no growth, -100 = all killed)). Details: 10 µM unless noted.

| Compound | growth |
| --- | --- |
| COc1cc(/C=C2\CN(S(=O)(=O)c3ccccc3)C/C(=C\c3cc(CN4CCCCC4)c(O)c(OC)c3)C2=O)cc(CN2CCCCC2)c1O | -38.8% (active) |
| O=C(N/N=C/c1cc(Cl)ccc1O)c1ccccc1Nc1ccnc(C(F)(F)F)c1 | 46.4% |
| COc1cc(OC)c(C(=O)C(CN(C)C)CN(C)C)cc1OC | -79.2% (active) |
| CCOc1cccc(/C=N/NC(=O)c2cccc(Nc3ccnc(C(F)(F)F)c3)c2)c1O | 49.5% |
| O=C1/C(=C/c2ccc(O)c(O)c2)COc2ccc(-c3ccccc3)cc21 | 25.8% |
| CCN1C(=O)N(CC)C2C1NC(=S)N2/N=C/c1ccc(OC)cc1 (stereo not drawn) | 79.8% |
| Cc1ccc2c(=O)cc(C(=O)Nc3sc4c(c3C(=O)NCc3cccnc3)CCCC4)oc2c1C | 116% |
| CCOC(=O)CC1CSC(Nc2ccccc2)=N1 (stereo not drawn) | 86% |
| Nn1c(=O)c(=O)[nH]c2c(cnn2-c2ccccc2)c1=O | 109% |
| Nc1[nH]n2cc(-c3ccc(F)cc3)nc2c1N=Nc1ccc(S(N)(=O)=O)cc1 | 83.8% |
| Cn1cc(-c2csc(-c3c[nH]c4ccc(F)cc34)n2)c2ccnc(Cl)c21 | 69.8% |
| Cc1nc2c(c(=O)[nH]1)C(c1ccccc1)c1ccc3ccccc3c1O2 (stereo not drawn) | 74% |
| C=C(C)[C@@H]1CC[C@]2(C(N)=O)CC[C@]3(C)[C@H](CC[C@@H]4[C@@]5(C)CC[C@H](OCCC#N)C(C)(C)[C@@H]5CC[C@]43C)[C@@H]12 | 117% |
| N#Cc1c(Nc2ccc(N3CCOCC3)cc2)nc(SCC(=O)c2ccc(Br)cc2)nc1-c1ccccc1 | 96.6% |
| O=C(NNC(=O)c1ccc(NC(=O)c2ccccn2)cc1)Nc1ccc2ccccc2c1 | 111% |
| CC(=O)OC[C@]12CC[C@@H]([C@@H](C)c3nnc(-c4ccncc4)o3)[C@@H]1[C@H]1CC[C@@H]3[C@@]4(C)CC[C@H](OC(C)=O)C(C)(C)[C@@H]4CC[C@@]3(C)[C@]1(C)CC2 | 94.7% |
| CCN(CC)Cc1cc(Nc2ccnc3cc(Cl)ccc23)ccc1O | 108% |
| COc1ccc(/C=C/C(c2cc(OC)c(OC)c(OC)c2)n2cncn2)cc1 (stereo not drawn) | 48.5% |
| Cc1ccc(C)c2c(C)c(C(=O)Nc3cccc(-n4cccn4)c3)oc12 | 82.1% [50 µM] |
| COc1ccc(/C=C/C(c2cc(OC)c(OC)c(OC)c2)n2ccnc2)cc1O (stereo not drawn) | 84.5% |

| Compound | growth |
| --- | --- |
| O=S(=O)(NCCCNc1nccc(-c2c(-c3cccc(F)c3)nc3occn23)n1)c1ccc(F)cc1 | 56.7% |
| Cn1cc(-c2ccc(-c3cn(C)c4ccc(Cl)cc34)[nH]2)c2cc(Cl)ccc21 | -28.7% (active) |
| S=C(c1ccc2c(c1)OCO2)N1CCN(c2cccc(Cl)c2)CC1 | 53.3% |
| O=C(O)c1ccc(-c2ccc(/C=N/Nc3nc(Nc4ccccc4)nc(N4CCCCC4)n3)o2)cc1 | 41.8% |
| COc1cccc(Nc2ncnc3cc(NC(=O)CCl)ccc23)c1 | -13.2% (active) |
| COc1ccc(-c2n[nH]c(=O)c3nc(NC(=S)Nc4ccc(Oc5ccccc5)cc4)sc23)cc1 | 92.8% |
| COc1ccc(C(=O)N2c3ccccc3Sc3ccccc32)c(C(F)(F)F)c1 | 57.4% |
| C#CCNC(=O)[C@]1(C)CCC[C@@]2(C)[C@H]1CC=C1C=C(C(C)C)CC[C@@H]12 | 99.7% |
| O=C(CCCCCNC(=O)c1cc(=O)c(O)co1)Nc1ccccc1 | 93.6% |
| CNC1=CC(=O)c2c(C(=O)OC)c(C)[n+]([O-])c(C)c2C1=O | 133% |
| O=C1/C(=C\c2ccccn2)c2ccccc2N1c1c(Cl)cccc1Cl | 52% |
| COc1cc(OC)cc(-c2ccc(-c3ccc(C(=N)N)o3)o2)c1 | 83.7% |
| C#CCOc1cccc(-c2ncnc3cc(NC(=O)C=C)ccc23)c1 | 13.8% |
| COc1ccc(-c2nn(-c3ccccc3)cc2/C=C/C(=O)NNC(=O)Nc2ccc(C)cc2)cc1 | 99% |
| C/C(Cc1ccc(Cl)cc1)=C(\c1ccc(OCCCN(C)C)cc1)c1ccc(OC(=O)Cc2ccccc2)cc1 | 98.4% |
| CCOC(=O)C(=CNc1cnc(Nc2ccc(N3CCOCC3)cc2)nc1Oc1ccc(OC)cc1)C(=O)OCC | -26% (active) |
| CC[N+]1(CC)CC[N+]2(CCCC(C)CC2)CC1 (stereo not drawn) | 104% |
| CCNc1nc(O)c(/C=C2\C=Nc3ncccc32)s1 | -3.75% (active) |
| COc1cc(/C=N/Nc2ccc(Br)cc2)cc(OC)c1OC | 97.2% |

Each compound was assayed on ACHN renal in the same assay as above. Details: 10 µM unless noted.

| Compound | growth |
| --- | --- |
| COc1cc(/C=C2\CN(S(=O)(=O)c3ccccc3)C/C(=C\c3cc(CN4CCCCC4)c(O)c(OC)c3)C2=O)cc(CN2CCCCC2)c1O | 27.9% |
| O=C(N/N=C/c1cc(Cl)ccc1O)c1ccccc1Nc1ccnc(C(F)(F)F)c1 | 14.9% |
| COc1cc(OC)c(C(=O)C(CN(C)C)CN(C)C)cc1OC | -87.6% (active) |
| CCOc1cccc(/C=N/NC(=O)c2cccc(Nc3ccnc(C(F)(F)F)c3)c2)c1O | 24.4% |
| O=C1/C(=C/c2ccc(O)c(O)c2)COc2ccc(-c3ccccc3)cc21 | 15.3% |
| CCN1C(=O)N(CC)C2C1NC(=S)N2/N=C/c1ccc(OC)cc1 (stereo not drawn) | 64% |
| Cc1ccc2c(=O)cc(C(=O)Nc3sc4c(c3C(=O)NCc3cccnc3)CCCC4)oc2c1C | 96.8% |
| CCOC(=O)CC1CSC(Nc2ccccc2)=N1 (stereo not drawn) | 105% |
| Nn1c(=O)c(=O)[nH]c2c(cnn2-c2ccccc2)c1=O | 105% |
| Nc1[nH]n2cc(-c3ccc(F)cc3)nc2c1N=Nc1ccc(S(N)(=O)=O)cc1 | 52.3% |
| Cn1cc(-c2csc(-c3c[nH]c4ccc(F)cc34)n2)c2ccnc(Cl)c21 | 51% |
| Cc1nc2c(c(=O)[nH]1)C(c1ccccc1)c1ccc3ccccc3c1O2 (stereo not drawn) | 39.8% |
| C=C(C)[C@@H]1CC[C@]2(C(N)=O)CC[C@]3(C)[C@H](CC[C@@H]4[C@@]5(C)CC[C@H](OCCC#N)C(C)(C)[C@@H]5CC[C@]43C)[C@@H]12 | 74.1% |
| N#Cc1c(Nc2ccc(N3CCOCC3)cc2)nc(SCC(=O)c2ccc(Br)cc2)nc1-c1ccccc1 | 109% |
| O=C(NNC(=O)c1ccc(NC(=O)c2ccccn2)cc1)Nc1ccc2ccccc2c1 | 104% |
| CC(=O)OC[C@]12CC[C@@H]([C@@H](C)c3nnc(-c4ccncc4)o3)[C@@H]1[C@H]1CC[C@@H]3[C@@]4(C)CC[C@H](OC(C)=O)C(C)(C)[C@@H]4CC[C@@]3(C)[C@]1(C)CC2 | 80.8% |
| CCN(CC)Cc1cc(Nc2ccnc3cc(Cl)ccc23)ccc1O | 100% |
| COc1ccc(/C=C/C(c2cc(OC)c(OC)c(OC)c2)n2cncn2)cc1 (stereo not drawn) | 57.5% |
| Cc1ccc(C)c2c(C)c(C(=O)Nc3cccc(-n4cccn4)c3)oc12 | 64.9% [50 µM] |
| COc1ccc(/C=C/C(c2cc(OC)c(OC)c(OC)c2)n2ccnc2)cc1O (stereo not drawn) | 46.3% |

| Compound | growth |
| --- | --- |
| O=S(=O)(NCCCNc1nccc(-c2c(-c3cccc(F)c3)nc3occn23)n1)c1ccc(F)cc1 | 46% |
| Cn1cc(-c2ccc(-c3cn(C)c4ccc(Cl)cc34)[nH]2)c2cc(Cl)ccc21 | -100% (active) |
| S=C(c1ccc2c(c1)OCO2)N1CCN(c2cccc(Cl)c2)CC1 | 34.6% |
| O=C(O)c1ccc(-c2ccc(/C=N/Nc3nc(Nc4ccccc4)nc(N4CCCCC4)n3)o2)cc1 | 73.3% |
| COc1cccc(Nc2ncnc3cc(NC(=O)CCl)ccc23)c1 | -97.6% (active) |
| COc1ccc(-c2n[nH]c(=O)c3nc(NC(=S)Nc4ccc(Oc5ccccc5)cc4)sc23)cc1 | 105% |
| COc1ccc(C(=O)N2c3ccccc3Sc3ccccc32)c(C(F)(F)F)c1 | 32.5% |
| C#CCNC(=O)[C@]1(C)CCC[C@@]2(C)[C@H]1CC=C1C=C(C(C)C)CC[C@@H]12 | 106% |
| O=C(CCCCCNC(=O)c1cc(=O)c(O)co1)Nc1ccccc1 | 102% |
| CNC1=CC(=O)c2c(C(=O)OC)c(C)[n+]([O-])c(C)c2C1=O | 74.4% |
| O=C1/C(=C\c2ccccn2)c2ccccc2N1c1c(Cl)cccc1Cl | 19.6% |
| COc1cc(OC)cc(-c2ccc(-c3ccc(C(=N)N)o3)o2)c1 | 72.6% |
| C#CCOc1cccc(-c2ncnc3cc(NC(=O)C=C)ccc23)c1 | 25.5% |
| COc1ccc(-c2nn(-c3ccccc3)cc2/C=C/C(=O)NNC(=O)Nc2ccc(C)cc2)cc1 | 102% |
| C/C(Cc1ccc(Cl)cc1)=C(\c1ccc(OCCCN(C)C)cc1)c1ccc(OC(=O)Cc2ccccc2)cc1 | 107% |
| CCOC(=O)C(=CNc1cnc(Nc2ccc(N3CCOCC3)cc2)nc1Oc1ccc(OC)cc1)C(=O)OCC | 19% |
| CC[N+]1(CC)CC[N+]2(CCCC(C)CC2)CC1 (stereo not drawn) | 104% |
| CCNc1nc(O)c(/C=C2\C=Nc3ncccc32)s1 | 0.663% (active) |
| COc1cc(/C=N/Nc2ccc(Br)cc2)cc(OC)c1OC | 31.6% |
